{"source": "PubChem BioAssay AID1508625", "about": "(Wald Lab, School of Medicine, Case Western Reserve …, 2021)", "assay": "small molecules boosting NK-mediated OVCAR3 lysis – imaging, primary NK cells, calcein-AM imaging, primary screen (AID 1508625);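 also: compound given to NK cells 16 h before adding targets at 1.5 to 1 ratio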;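 as to z-score: more negative robust z means stronger NK killing of tumor cells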", "details": "OVCAR3 lysis by primary NK cells, at 5 µM; z-score: measured here: robust Z-score, single-point normalisation"}
{"compound": "Cc1ccc(-n2cnc3cc(C(=O)NCC4CCCO4)ccc32)cc1Cl", "note": "(configuration not stated)", "values": [{"measurement": "corrected activity, negative = more killing", "value": -0.997, "unit": "%"}, {"measurement": "z-score", "value": -0.269}]}
{"compound": "CCc1noc(C)c1C(=O)N1CC(C)OC(C)C1", "note": "(configuration not stated)", "values": [{"measurement": "corrected activity, negative = more killing", "value": -2.62, "unit": "%"}, {"measurement": "z-score", "value": -1.08}]}
{"compound": "CCc1ccc(-c2nc3ccccc3c(C(=O)O)c2C)cc1", "values": [{"measurement": "corrected activity, negative = more killing", "value": -3.44, "unit": "%"}, {"measurement": "z-score", "value": -1.41}]}
{"compound": "O=C1C(=O)N(CCCN2CCOCC2)C(c2ccco2)C1=C(O)c1ccc(F)cc1", "note": "(configuration not stated)", "values": [{"measurement": "corrected activity, negative = more killing", "value": -4.3, "unit": "%"}, {"measurement": "z-score", "value": -1.86}]}
{"compound": "O=c1c2cn[nH]c2nc(SCc2ccccc2F)n1-c1ccc(Oc2ccccc2)cc1", "values": [{"measurement": "corrected activity, negative = more killing", "value": -0.689, "unit": "%"}, {"measurement": "z-score", "value": -0.251}]}
{"compound": "COc1cc(NC(=O)c2cc(Cl)cc(Cl)c2OC)ccc1NC(=O)c1ccccc1Cl", "values": [{"measurement": "corrected activity, negative = more killing", "value": -1.43, "unit": "%"}, {"measurement": "z-score", "value": -0.797}]}
{"compound": "O=c1c2c(nc3c(-c4ccc(Cl)cc4)c(Cc4ccccc4)[nH]n13)CCC2", "values": [{"measurement": "corrected activity, negative = more killing", "value": -3.87, "unit": "%"}, {"measurement": "z-score", "value": -2}]}
{"compound": "CCOc1ccc2cc(C3=NN(C(=O)CCC(=O)O)C(c4ccc(Br)cc4)C3)c(Cl)nc2c1", "note": "(configuration not stated)", "values": [{"measurement": "corrected activity, negative = more killing", "value": -2.89, "unit": "%"}, {"measurement": "z-score", "value": -1.55}]}
{"compound": "CCN(C(=O)c1cc2c(=O)n3cccc(C)c3nc2s1)c1ccccc1", "values": [{"measurement": "corrected activity, negative = more killing", "value": -6.23, "unit": "%"}, {"measurement": "z-score", "value": -1.77}]}
{"compound": "COc1ccc(CNC(=O)CSc2nc3cc(Cl)ccc3s2)cc1", "values": [{"measurement": "corrected activity, negative = more killing", "value": -1.73, "unit": "%"}, {"measurement": "z-score", "value": -0.516}]}
{"compound": "O=C(Nc1ccc(Br)cc1)C1CCN(S(=O)(=O)c2cccc3nonc23)CC1", "values": [{"measurement": "corrected activity, negative = more killing", "value": -3.15, "unit": "%"}, {"measurement": "z-score", "value": -0.893}]}
{"compound": "COc1ccc([N+](=O)[O-])cc1N=Cc1ccc(N(C)C)cc1", "values": [{"measurement": "corrected activity, negative = more killing", "value": -10, "unit": "%"}, {"measurement": "z-score", "value": -2.12}]}
{"compound": "CCC(=O)Nc1ccccc1C(=O)C(=O)Nc1ccccc1", "values": [{"measurement": "corrected activity, negative = more killing", "value": -1, "unit": "%"}, {"measurement": "z-score", "value": -0.557}]}
{"compound": "CCOc1ccccc1C=Nc1ccc(Cl)cc1Cl", "values": [{"measurement": "corrected activity, negative = more killing", "value": -4.37, "unit": "%"}, {"measurement": "z-score", "value": -1.86}]}
{"compound": "Cn1c(SCC(=O)c2ccccc2)nc2c([nH]c3ccccc32)c1=O", "values": [{"measurement": "corrected activity, negative = more killing", "value": -5.65, "unit": "%"}, {"measurement": "z-score", "value": -1.41}]}
{"compound": "CCN(CC)c1ccc(C=NS(=O)(=O)c2ccc(C)cc2)cc1", "values": [{"measurement": "corrected activity, negative = more killing", "value": -5.15, "unit": "%"}, {"measurement": "z-score", "value": -2.76}]}
{"compound": "O=C(c1ccc([N+](=O)[O-])cc1)N1N=C(C2CC2)CC1(O)C(F)F", "note": "(configuration not stated)", "values": [{"measurement": "corrected activity, negative = more killing", "value": -2.43, "unit": "%"}, {"measurement": "z-score", "value": -1}]}
{"compound": "O=C(CCn1c(=O)c2sccc2n(Cc2cc(=O)n3ccccc3n2)c1=O)NCc1ccc2c(c1)OCO2", "values": [{"measurement": "corrected activity, negative = more killing", "value": -7.55, "unit": "%"}, {"measurement": "z-score", "value": -2.14}]}
{"compound": "COC(=O)c1ccc(COC(=O)c2cc3ccccc3oc2=O)cc1", "values": [{"measurement": "corrected activity, negative = more killing", "value": -2.06, "unit": "%"}, {"measurement": "z-score", "value": -1.15}]}
{"compound": "COc1ccc(-n2c(=S)[nH]c3cc(C(=O)N4CCOCC4)ccc3c2=O)cc1", "values": [{"measurement": "corrected activity, negative = more killing", "value": -10.1, "unit": "%"}, {"measurement": "z-score", "value": -3.21}]}
{"compound": "CCN(CC)c1cc(O)c2c(c1N)C(=O)c1ccccc1C2=O", "values": [{"measurement": "corrected activity, negative = more killing", "value": -2.05, "unit": "%"}, {"measurement": "z-score", "value": -0.772}]}
{"compound": "CCOc1ccc(C(=O)N2CCc3cc(OC)c(OC)cc3C2)cc1", "values": [{"measurement": "corrected activity, negative = more killing", "value": -2.29, "unit": "%"}, {"measurement": "z-score", "value": -0.852}]}
{"compound": "COC(=O)c1cc(OC)c(OC)cc1NC(=O)c1cc(Cl)ccc1Cl", "values": [{"measurement": "corrected activity, negative = more killing", "value": -1.51, "unit": "%"}, {"measurement": "z-score", "value": -0.842}]}
{"compound": "O=C(Nc1cc([N+](=O)[O-])ccc1Cl)c1cnc2n(c1=O)CCS2", "values": [{"measurement": "corrected activity, negative = more killing", "value": -1.04, "unit": "%"}, {"measurement": "z-score", "value": -0.332}]}
{"compound": "CCc1ccccc1N1C(=O)C2C(c3ccc(Br)cc3)OC3(C(=O)c4ccccc4C3=O)C2C1=O", "note": "(configuration not stated)", "values": [{"measurement": "corrected activity, negative = more killing", "value": 0.455, "unit": "%"}, {"measurement": "z-score", "value": 0.141}]}
{"compound": "COc1ccc(C(=O)N2N=C(C(C)C)CC2(O)C(F)(F)F)cc1OC", "note": "(configuration not stated)", "values": [{"measurement": "corrected activity, negative = more killing", "value": -4.89, "unit": "%"}, {"measurement": "z-score", "value": -1.46}]}
